# This is one part of a sample in which hits are shown more often than they occur.
# Tgondii IFNg: T. gondii growth inhibition under IFN-gamma; Toxoplasma gondii growth in IFN-gamma-treated host cells; active compounds read low; activity change, negative = inhibition, % (no concentration beside the values); actives 3.8% (n = 69,000); AID 1259416; in the data active means activity change below about -70%, passing the limit was not always enough;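 further: host cells are HeLa cells infected with Toxoplasma gondii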
# An asterisk follows results filed as active; i = inactive; ! = repeats disagree.
SMILES,Tgondii IFNg
Cc1cc(-c2cc3c(n(Cc4cccnc4)c2=O)CCN(C(=O)C2CCOC(C)(C)C2)C3)ccc1F (stereo not drawn),-7
Cc1ccc(C(=O)N2CCCC2c2nn(C)cc2-c2cc(C)no2)cn1 (stereo not drawn),-2
COCCCNC(=O)c1ccc(-c2nc(CN3CCc4ccccc43)c(C)o2)cc1,8
Cc1cccc(CNc2nc(-c3nnc(-c4ccccc4)o3)nc3ccccc23)c1,-85*
Cn1ncc(-c2nc(-c3ccc(Cl)cc3)cs2)c1N,-83*
CN(C)Cc1noc2c1CN(Cc1nccn1C)CC2,-75*
CCO[C@H]1COC[C@@H]1NC(=O)c1cc(CN2CCCC2)c(CC)o1,-3
O=C(Nc1nc(-c2ccc3c(c2)CCCO3)cs1)c1ccc2oc(=O)[nH]c2c1,9
COc1ccc(-n2c(=O)c(C(=O)Nc3cc(F)cc(F)c3)c(O)c3cccnc32)cc1,21
CCOC(=O)c1c(NC2=NC3(CCCCC3)Cc3ccccc32)sc2c1CCCC2,31
Cc1c(C(=O)N2CCC(C)CC2)oc2ccc3c(c12)C(O)CC1(CCCCC1)O3 (stereo not drawn),-100*
C=CC(=O)N1CCC2(CCC(=O)N2CCN2CCCC2)CC1,-6
COc1cccc([C@@H]2CCCN(Cc3cc4n(n3)CCCNC4)C2)c1,-26
CNc1cc(-c2ccccc2OCCn2ccnc2)c2cc[nH]c2n1,4
Cc1ccc(NC(=O)c2c(O)c3ccccc3n(-c3ccccc3)c2=O)cc1F,96
Cc1oc(-c2ccc(NC(=O)c3ccccc3Br)cc2)nc1Cn1cccn1,-94*
CCOc1cccc(-c2ccc(C(=O)NC)s2)c1,171
O=C(O)c1cccnc1N1CCc2onc(-c3cccc(F)c3)c2C1,15
C=CCn1c(SCC(O)Cn2c3ccccc3c3ccccc32)nnc1-c1ccco1 (stereo not drawn),-49
C[C@@H]1CN([C@@H](C)CO)C(=O)c2cc(NC(=O)Nc3ccc(C(F)(F)F)cc3)ccc2O[C@@H](C)CCCCO[C@@H]1CN(C)S(=O)(=O)c1ccc(Cl)cc1,213
Cc1oc(-c2ccc(NC(=O)c3ccccc3F)cc2)nc1Cn1cccn1,-59
c1ccc(CSc2nccc(-c3ccc4c(c3)CCO4)n2)cc1,-81*
Fc1ccc(CN2CCn3cc(Cn4cccn4)nc3C2)cc1,0
CCOc1ccc(-c2nc(CN3C(=O)C(O)(c4ccccc4)c4ccccc43)c(C)o2)cc1 (stereo not drawn),9
CSc1nc(COc2ccc(C(C)(C)C)cc2)nc(-c2ccc(Cl)cc2)c1C#N,4
SMILES,Tgondii IFNg
Cc1ccc(C2c3[nH]c4ccccc4c3CCN2C(=O)CCC2CCCC2)cc1 (stereo not drawn),-67
O=C(COc1ccccc1)N1CCc2c([nH]c3ccccc23)C1c1ccc(Cl)cc1 (stereo not drawn),-70
S=C(NCCc1ccccn1)NC1CC2CCC1C2 (stereo not drawn),62
CC(=O)OC[C@H]1O[C@@H](Sc2cccc3cccnc23)[C@H](OC(C)=O)[C@@H](OC(C)=O)[C@H]1OC(C)=O,4
CCN1C(=O)CCC12CCC(NC(=O)c1cc(C)on1)CC2 (stereo not drawn),-2
Cc1cccc(NS(=O)(=O)c2cc3c4c(c2)CCN4C(=O)CC3)c1,-38
COc1ccc(Nc2nc(-c3nnc(-c4cccc(C)c4)o3)nc3ccccc23)cc1,i
CC(=O)c1cccc(NC(=S)Nc2ccc(F)cc2)c1,27
C=CCN1C(=O)COC2(CCN(Cc3cnn(C)c3)CC2)C1C (stereo not drawn),-78*
Cc1ccc(NC(=O)CN2C(=O)CCc3cc(S(=O)(=O)N4CCC(C)CC4)ccc32)cc1,19
CCOC(=O)CNC(=O)N1CCc2onc(-c3cccc4ccccc34)c2C1,8
CCOc1ccc(-c2nc3c(s2)CN(C(=O)Nc2ccc(C)c(C)c2)CC3)cc1,-106*
c1ccc2c(c1)OCC(c1csc3ncnc(N4CCCCC4)c13)O2 (stereo not drawn),-90*
COCCn1nnnc1C(C(C)C)N1CCC(Cc2ccccc2)CC1 (stereo not drawn),-2
CCn1cc2c(n1)C(COC)CN(S(=O)(=O)c1ccc(C)cc1)C2 (stereo not drawn),10
Cc1ccc(-c2ncc(CN(Cc3ccccc3)Cc3cccc(C)n3)cn2)cc1,-79*
CC(C)COC(=O)c1nc(Cl)c(Cl)c(N)c1Cl,-96*
CN(Cc1nc2ccc(F)cc2[nH]1)C1CCN(C(=O)c2ccccc2)CC1,0
CCc1nc(SCC(=O)N2c3ccccc3Sc3ccccc32)c2ccccc2n1,-82*
FC(F)(F)c1cc(NC(=S)Sc2ccc(Cl)cc2)cc(C(F)(F)F)c1,-22
COc1ccc(OCCNC(=O)c2cccs2)cc1,2
O=C(c1ccco1)N1CCc2c([nH]c3ccccc23)C1c1ccc(Cl)cc1 (stereo not drawn),-88*
CCN(C)C(=O)c1cnc(-c2noc3cc(N4CCCCC4)ccc23)s1,-44
C[C@H]1CN([C@@H](C)CO)C(=O)CCCn2nncc2CO[C@H]1CN(C)Cc1cccc(C(F)(F)F)c1,-106*
O=C(Nc1ccccc1)[C@@H]1CCS(=O)(=O)[C@H]2CN(Cc3ccc(F)cc3)C[C@@H]12,-6
SMILES,Tgondii IFNg
COc1cc(F)c(CN2CCCC2c2ccc(F)cc2)cc1OC (stereo not drawn),27
COc1ccc(C2c3c(n[nH]c3C)CC(C)(O)C2C(C)=O)cc1OC (stereo not drawn),-11
COc1ccccc1OCC(=O)NCCc1csc(-c2cccc(F)c2)n1,48
COCCN1Cc2ccccc2C2(CCN(c3ncccn3)CC2)C1,4
COc1ccc(C)cc1N1CC(C(=O)NCCc2nc3cc(C)c(C)cc3[nH]2)CC1=O (stereo not drawn),7
O=C(NCCc1ccncc1)c1cc(Br)ccc1O,-76*
COc1ccc(-c2noc(-c3c(O)c4cc(C)ccc4[nH]c3=O)n2)c(OC)c1,28
OCCN1CCN(CC/C=C2/c3ccccc3Sc3ccc(Cl)cc32)CC1,-74*
O=C(Cc1cccs1)N1CCc2c([nH]c3ccccc23)C1c1ccc(F)cc1 (stereo not drawn),-17
CCc1nc(OCC(=O)NCc2ccc3c(c2)OCO3)c2ccccc2n1,10
O=C1CCc2cc(NS(=O)(=O)Cc3cccc(Cl)c3)ccc2N1,65
O=C(Nc1ccc2c(c1)OCCO2)c1csc(-c2cccc3c2CCO3)n1,51
O=C(COc1ccc2c(c1)OCO2)N1CCCC(c2ccn[nH]2)C1 (stereo not drawn),10
COc1ccc(-c2nc3c(s2)CN(S(=O)(=O)c2cccc(F)c2)CC3)cc1OC,29
CCOCC1c2c(ncn2C)CCN1Cc1nccn1C (stereo not drawn),7
Cc1ccc(CS(=O)(=O)N2CCCC3(CCCC(=O)N3C)C2)cc1 (stereo not drawn),7
Cc1ccc(S(=O)(=O)N2CCC3(CC(C(=O)NCC(C)C)=NO3)C2)cc1 (stereo not drawn),0
COc1ccc(S(=O)(=O)N(C)C[C@@H]2OCCCC[C@@H](C)Oc3ccc(NC(=O)Cc4ccccc4)cc3C(=O)N([C@@H](C)CO)C[C@@H]2C)cc1,-32
c1ccc2c(c1)NCC2CN1CCOCC1 (stereo not drawn),-51
Cc1cc(C(=O)NCCc2c[nH]c3ccccc23)c2c(=O)n(C)c(=O)n(C)c2n1,37
COc1ccccc1CNC(=O)Cn1c(=O)ccc2cc(S(=O)(=O)N3CCC(C)CC3)ccc21,-33
C=C(C)COc1ccccc1C(=O)N(C)CC(C)N1CCOCC1 (stereo not drawn),15
Cc1cc(C)c2[nH]c(C(=O)N(CCO)Cc3nccs3)c(C)c2c1,1
CN(C)C/C=C/C(=O)Nc1cc2c(Nc3ccc(F)c(Cl)c3)ncnc2cc1O[C@H]1CCOC1,-75*
O=C(c1ccccc1F)N1CCc2c([nH]c3ccccc23)C1c1ccc(F)cc1 (stereo not drawn),281
O=C(c1n[nH]c2c1CCN(Cc1cccs1)C2)N1CCOCC1,33
O=C(CCc1c[nH]c2ccccc12)NCc1cn[nH]c1-c1cccs1,-16
